This is a sample that favours compounds with a hit; in the whole collection about 2.3% have one here.
M1 PAM – human M1 muscarinic receptor positive allosteric modulators, primary screen, CHO-K1 cells, Fluo-8 calcium fluorescence, 1536-well. Muscarinic acetylcholine receptor M1 (Homo sapiens), P11229. CHO-K1 hM1, ACh EC20; 0% = ACh EC20, 100% = maximal ACh. activation, % at 3 µM. 0.088% of 360,000 active; in the data active = activation above about 19%, passing the limit was not always enough
Target sequence (P11229 whole entry, looked up): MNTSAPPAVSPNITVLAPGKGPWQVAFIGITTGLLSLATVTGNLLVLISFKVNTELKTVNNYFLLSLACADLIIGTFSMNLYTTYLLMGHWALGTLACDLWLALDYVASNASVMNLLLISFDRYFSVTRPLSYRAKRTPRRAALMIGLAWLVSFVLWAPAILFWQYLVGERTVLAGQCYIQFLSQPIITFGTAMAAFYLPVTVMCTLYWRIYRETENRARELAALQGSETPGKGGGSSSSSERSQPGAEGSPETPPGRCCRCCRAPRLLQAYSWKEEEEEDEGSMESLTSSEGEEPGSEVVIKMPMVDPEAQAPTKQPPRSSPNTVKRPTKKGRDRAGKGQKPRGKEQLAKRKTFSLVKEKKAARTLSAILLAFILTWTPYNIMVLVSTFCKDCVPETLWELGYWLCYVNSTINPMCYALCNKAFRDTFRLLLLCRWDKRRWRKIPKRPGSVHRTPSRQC
CHO-K1 Ca PAM – nonselective calcium activators in parental CHO-K1 cells, primary screen, counter-screen for M1 PAM project, cell-based, Fluo-8 calcium fluorescence, full deck, 1536-well; 0.02% of 360,000 active; ATP EC20; 0% at ATP EC20, 100% at ATP max; activation, % at 3 µM; AID 602247, 2012;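 active = activation above the run cutoff, the mean activation of all test compounds plus 3 SD, cut at about 40% in these data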;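 also: peak over basal fluorescence ratio in a 140 s read after ATP addition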
CHO-K1 Ca antag – counter-screen for M1 antagonists: effect in parental CHO-K1 cells; inhibition, % at 3 µM; 0.6% of 360,000 active; AID 602250; ATP-induced calcium, Fluo-8 fluorescence;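 active = inhibition above a per-plate cutoff, the plate's mean sample inhibition plus 3 SD, cut at about 24% in these data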
CHO-K1 Ca ag – counter-screen for M1 agonists: effect in parental CHO-K1 cells; activation, % at 3 µM; Fluo-8 calcium fluorescence; scaled to maximal ATP response, vehicle zero; 0.48% of 360,000 active; AID 602248, 2012; in the data active = activation above about 15%;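 also: untransfected CHO-K1 host cells lacking M1 receptor as counterscreen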
CHRM1 agonist – human M1 muscarinic receptor agonists, primary screen, Fluo-8 calcium fluorescence, CHO-K1 cells, HTS; Muscarinic acetylcholine receptor M1 (Homo sapiens), P11229; CHO-K1 hM1, agonist mode; 0% DMSO, 100% acetylcholine EC100; activation, % at 3 µM; 0.33% of 360,000 active; AID 588814, 2011;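 active = activation above the run's mean compound activation plus 3 SD, cut at about 16% in these data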;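 also: peak over basal fluorescence ratio within a 140 s kinetic read after compound addition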
M1 antag – human M1 muscarinic receptor antagonists, primary screen, CHO-K1 cells, Fluo-8 calcium fluorescence, 1536-well; Muscarinic acetylcholine receptor M1 (Homo sapiens), P11229; CHO-K1 hM1, ACh EC80 antagonist; inhibition, % at 3 µM; 1.3% of 360,000 active;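 active = percent inhibition above its own plate's cutoff, namely the mean of that plate's compound wells plus 3 SD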;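 also: peak over basal fluorescence ratio during 140 s after agonist addition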
Each line names hits and unclear results; the compound was inactive in the other large screens.

Cc1ccccc1CCN1CCCC(CN(C)C(=O)C(=O)c2ccco2)C1 (stereo unspecified)	none
Cc1cccc(C(=O)NC(=S)NNC(=O)Cc2ccccc2)c1	none
CCOc1ccc(NS(=O)(=O)c2ccc(C(=O)NCC3(N(C)C)CCCCC3)cc2)cc1	CHO-K1 Ca ag 19
CCC(C)N(CCNC(=O)CC1Oc2ccc(C)cc2NC1=O)C1CCCCC1 (stereo unspecified)	M1 antag 101
Cc1cccc[n+]1CC(=O)N1c2ccccc2Sc2ccccc21	M1 antag 99
O=C(COC(=O)CCc1nc2ccccc2c(=O)[nH]1)Nc1ccccc1OC(F)F	M1 PAM 24
CCc1cnc(Nc2nc(C(N)Cc3ccc(F)cc3)cs2)nc1 (stereo unspecified)	none
CC(=O)O[C@@H](Cc1ccc(O)cc1)C(=O)CC(C)C	none (no result: M1 PAM, CHRM1 agonist, M1 antag)
Cc1ccc([C@@]2(OC(=O)c3ccccc3)C(=O)N(C(=O)OC(C)(C)C)c3ccccc32)cc1	none (no result: M1 PAM, CHRM1 agonist, M1 antag)
COc1cc(Br)cc(CN2CCN(C/C=C/c3ccccc3)CC2)c1O	M1 antag 95.8
Cc1ccc2nc(SCc3nc4c(cnn4-c4ccccc4)c(=O)[nH]3)[nH]c2c1	CHO-K1 Ca antag 27
CCN1C(=O)S/C(=C/c2c(OCc3ccc(C(=O)O)cc3)ccc3ccccc23)C1=O	CHRM1 agonist 29
CNC(=O)C(=O)NCC1OCCN1S(=O)(=O)c1ccc(C)cc1 (stereo unspecified)	none
O=C(Nc1ccccc1Cl)c1cc(C2CCCCN2C(=O)c2cccs2)on1 (stereo unspecified)	none
O=C(NCCN1CCN(S(=O)(=O)c2ccc(F)cc2)CC1)C(=O)NCc1ccccc1	CHO-K1 Ca antag 24.0
COc1ccc(C(=O)N2c3ccc(F)cc3CCC2C)cc1OC (stereo unspecified)	none
Cc1ccc(S(=O)(=O)N2CCCCC2)cc1NC(=O)c1ccc(=O)[nH]c1	none
COc1ccc(C(C)NC(=O)C2CCN(CCOc3ccc(Cl)cc3Cl)CC2)cc1OC (stereo unspecified)	none
CC1=NNC(=O)/C1=C\c1cn(-c2ccccc2)nc1-c1ccccc1	M1 antag 33
CNc1cncc(-c2ccc(CN3CCOCC3)cc2)n1	none
CCC(=O)Nc1cccc(NC(=S)NC(=O)Cc2ccccc2)c1	none
O=C(Nc1ccc(Cl)cc1)N1CCC(c2nc(-c3ccccc3Cl)no2)CC1	M1 antag 20
O=C(CN1CCN(c2ccccn2)CC1)N1c2ccccc2Sc2ccc(C(F)(F)F)cc21	M1 antag 31
O=[N+]([O-])c1ccc(COc2ccc(CNc3ccccc3)cc2)cc1	M1 antag 26
CC(C)Cn1c(N)c(C(=O)COC(=O)CCc2nc3ccccc3s2)c(=O)n(C)c1=O	CHO-K1 Ca ag 15
O=C(c1ccco1)N1CCN(CC2CC3C=CC2C3)CC1 (stereo unspecified)	M1 antag 29
CN(C)CCNC(=O)C(c1ccccc1)c1ccccc1	none
CC1=C(C(=O)N2CCCCCC2)CC(CC(=O)NC2CC2)C(=O)N1Cc1ccccc1 (stereo unspecified)	none
CC(C)c1ccc(NC(=O)c2cc(S(=O)(=O)N3CCCC3)c[nH]2)cc1	M1 antag 35
COc1cc(C)c(Cl)c(C)c1S(=O)(=O)NCc1cccnc1	CHO-K1 Ca antag 27
COc1ccc(C(=O)C(C)[n+]2ccc(C)c3ccccc32)cc1[N+](=O)[O-] (stereo unspecified)	M1 antag 43.4
CCn1c(SCC(=O)Nc2ccc(OC)cc2OC)nc2nc3c(cc2c1=O)COC(C)(C)C3	none
CN(C)C(CNC(=O)c1ccc(S(=O)(=O)Nc2ccccc2)cc1)c1ccco1 (stereo unspecified)	M1 antag 27
O=C(NCc1cccnc1)c1cc(C2CCCN(S(=O)(=O)c3cccs3)C2)on1 (stereo unspecified)	none
O=C(NC(c1ccc(-c2ccccc2)cc1)c1cnccn1)C1CCN(Cc2ccc3c(c2)OCO3)CC1 (stereo unspecified)	none
NC(=O)c1ccc[n+]([C@H]2O[C@@H](COP(=O)([O-])OP(=O)(O)OC[C@H]3O[C@@H](n4cnc5c(N)ncnc54)[C@H](O)[C@@H]3O)[C@H](O)[C@@H]2O)c1	CHO-K1 Ca ag 27, CHRM1 agonist 27
COC(=O)C(CC(=O)c1ccc(Br)cc1)n1nc(C)cc1C (stereo unspecified)	none
CCOC(=O)C1CCCN(C(=O)c2cc(COc3ccc(C)nc3)on2)C1 (stereo unspecified)	CHRM1 agonist 27.4

Screens as filed in PubChem.
